Measurements published in the supplement of paper PMC6089552.
Screen size: about 3,200 compounds; about 300 (9.4%) showed activity. The entries come from a sample that favours actives as a whole. A number with no mark means an inactive call.

System: A673/TR/shEF
Assay: cell viability (LOESS-normalised, relative to median of negative controls) (log2 ratio); higher = more viable cells (less compound effect), active = hit call of the paper (over 3 MAD below the median)
Conditions: treatment time: 72 h
Procedure, shortened: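 A673/TR/shEF Ewing sarcoma cells were plated at 1,500 per well in 384-well plates and cultured with or without doxycycline, added 24 h before compounds, to induce EWS-FLI1 shRNA knockdown. Library compounds at two or more concentrations, alongside DMSO controls, were applied for three days. Cell viability was measured by CellTiter-Glo luminescence on an Envision reader. Readings were LOESS-corrected per plate, divided by the median of negative controls and log2-transformed, and hits were wells lying at least three median absolute deviations from the median of all screened wells.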

[1] = 0.25 µM, library screen: screen1, EWS-FLI1 expression: high (no doxycycline)
[2] = 0.25 µM, library screen: screen1, EWS-FLI1 expression: low (doxycycline-induced shRNA knockdown)
[3] = 2.5 µM, library screen: screen1, EWS-FLI1 expression: high (no doxycycline)
[4] = 2.5 µM, library screen: screen1, EWS-FLI1 expression: low (doxycycline-induced shRNA knockdown)
[5] = 0.25 µM, library screen: screen2, EWS-FLI1 expression: high (no doxycycline)
[6] = 0.25 µM, library screen: screen2, EWS-FLI1 expression: low (doxycycline-induced shRNA knockdown)
[7] = 2.5 µM, library screen: screen2, EWS-FLI1 expression: high (no doxycycline)
[8] = 2.5 µM, library screen: screen2, EWS-FLI1 expression: low (doxycycline-induced shRNA knockdown)
[9] = 0.103 µM, library screen: screen3, EWS-FLI1 expression: high (no doxycycline)
[10] = 0.103 µM, library screen: screen3, EWS-FLI1 expression: low (doxycycline-induced shRNA knockdown)
[11] = 0.308 µM, library screen: screen3, EWS-FLI1 expression: high (no doxycycline)
[12] = 0.308 µM, library screen: screen3, EWS-FLI1 expression: low (doxycycline-induced shRNA knockdown)
[13] = 0.926 µM, library screen: screen3, EWS-FLI1 expression: high (no doxycycline)
[14] = 0.926 µM, library screen: screen3, EWS-FLI1 expression: low (doxycycline-induced shRNA knockdown)
[15] = 2.8 µM, library screen: screen3, EWS-FLI1 expression: high (no doxycycline)
[16] = 2.8 µM, library screen: screen3, EWS-FLI1 expression: low (doxycycline-induced shRNA knockdown)
[17] = 8.3 µM, library screen: screen3, EWS-FLI1 expression: high (no doxycycline)
[18] = 8.3 µM, library screen: screen3, EWS-FLI1 expression: low (doxycycline-induced shRNA knockdown)
[19] = 25 µM, library screen: screen3, EWS-FLI1 expression: high (no doxycycline)
[20] = 25 µM, library screen: screen3, EWS-FLI1 expression: low (doxycycline-induced shRNA knockdown)

O=c1cccc2c([C@H]3Oc4cc(O)cc(O)c4C[C@H]3O)cc(O)c(O)c2c1O
cell viability (log2) [1]: 0.06 | cell viability (log2) [2]: 0.00163 | cell viability (log2) [3]: 0.108 | cell viability (log2) [4]: 0.0999

N#C/C(=C\c1cc(Cl)cc(Cl)c1)c1cccnc1
cell viability (log2) (0.025 µM, library screen: screen1, EWS-FLI1 expression: high (no doxycycline)): 0.0512 | cell viability (log2) (0.025 µM, library screen: screen1, EWS-FLI1 expression: low (doxycycline-induced shRNA knockdown)): 0.0254 | cell viability (log2) [1]: 0.126 | cell viability (log2) [2]: 0.0849 | cell viability (log2) [3]: 0.0839 | cell viability (log2) [4]: 0.0837 | cell viability (log2) (25 µM, library screen: screen1, EWS-FLI1 expression: high (no doxycycline)): -0.0133 | cell viability (log2) (25 µM, library screen: screen1, EWS-FLI1 expression: low (doxycycline-induced shRNA knockdown)): 0.21

CC(C)c1ccc2c(c1)CC[C@@]1(C)[C@](C)(C(N)=O)CCC[C@]21C
cell viability (log2) [1]: 0.0259 | cell viability (log2) [2]: 0.0473 | cell viability (log2) [3]: 0.108 | cell viability (log2) [4]: 0.0563

CC(=O)O[C@H]1CC[C@@]2(C)C(CC[C@]3(C)C2CC=C2C4CC(C)(C)CC[C@]4(C)CCC23C)C1(C)C (some centres undefined)
cell viability (log2) [1]: 0.05 | cell viability (log2) [2]: 0.112 | cell viability (log2) [3]: 0.0854 | cell viability (log2) [4]: 0.111

COc1ccc(OC)c(CN2CCN(Cc3cc(OC)c(OC)cc3OC)CC2)c1
cell viability (log2) [1]: -0.103 (active) | cell viability (log2) [2]: 0.113 | cell viability (log2) [3]: 0.0261 | cell viability (log2) [4]: -0.0111

COc1ccc(OC)c(CN2CCN(Cc3ccccc3OC)CC2)c1
cell viability (log2) [1]: 0.101 | cell viability (log2) [2]: 0.0584 | cell viability (log2) [3]: 0.0952 | cell viability (log2) [4]: 0.0149

COc1ccc(OC)c(CN2CCN(Cc3ccc(OC)c(OC)c3)CC2)c1
cell viability (log2) [1]: 0.114 | cell viability (log2) [2]: 0.0365 | cell viability (log2) [3]: 0.174 | cell viability (log2) [4]: 0.0479

COc1ccc(CN2CCN(Cc3ccc(OC)c(OC)c3OC)CC2)c(OC)c1
cell viability (log2) [1]: 0.0664 | cell viability (log2) [2]: 0.0443 | cell viability (log2) [3]: 0.0638 | cell viability (log2) [4]: 0.0995

Cc1ccc(S(=O)(=O)N[C@@H](Cc2ccccc2)C(=O)CCl)cc1
cell viability (log2) [5]: 0.00163 | cell viability (log2) [6]: 0.0223 | cell viability (log2) [7]: 0.0887 | cell viability (log2) [8]: 0.111

CC(C)[C@H](NC(=O)OCc1ccccc1)C(=O)N[C@H](C=O)Cc1ccccc1
cell viability (log2) [5]: 0.0586 | cell viability (log2) [6]: 0.0917 | cell viability (log2) [7]: 0.108 | cell viability (log2) [8]: 0.155

O=C(N[C@@H](Cc1ccccc1)C(=O)CCl)OCc1ccccc1
cell viability (log2) [5]: 0.163 | cell viability (log2) [6]: 0.156 | cell viability (log2) [7]: -0.218 (active) | cell viability (log2) [8]: 0.0216

C[N+]1(C)[C@@H]2CC(OC(=O)C(O)(c3cccs3)c3cccs3)C[C@H]1[C@@H]1O[C@@H]12 (some centres undefined)
cell viability (log2) [9]: -0.0419 | cell viability (log2) [10]: -0.0363 | cell viability (log2) [11]: -0.000855 | cell viability (log2) [12]: 0.0413 | cell viability (log2) [13]: 0.0247 | cell viability (log2) [14]: 0.0262 | cell viability (log2) [15]: 0.0531 | cell viability (log2) [16]: 0.0434 | cell viability (log2) [17]: 0.0573 | cell viability (log2) [18]: 0.11 | cell viability (log2) [19]: 0.0805 | cell viability (log2) [20]: 0.115

Cc1occc(=O)c1C=CO
cell viability (log2) [1]: 0.064 | cell viability (log2) [2]: 0.0191 | cell viability (log2) [3]: 0.188 | cell viability (log2) [4]: 0.0363

CC1(C)S[C@@H]2[C@H](NC(=O)[C@H](N)c3ccccc3)C(=O)N2[C@H]1C(=O)O
cell viability (log2) [1]: 0.0882 | cell viability (log2) [2]: 0.14 | cell viability (log2) [3]: 0.142 | cell viability (log2) [4]: 0.206

CC1(C)S[C@@H]2[C@H](NC(=O)[C@H](N)c3ccc(O)cc3)C(=O)N2[C@H]1C(=O)O
cell viability (log2) [9]: 0.0884 | cell viability (log2) [10]: 0.104 | cell viability (log2) [1]: 0.0883 | cell viability (log2) [2]: 0.0656 | cell viability (log2) [11]: -0.0334 | cell viability (log2) [12]: 0.0742 | cell viability (log2) [13]: 0.0733 | cell viability (log2) [14]: 0.103 | cell viability (log2) [3]: 0.14 | cell viability (log2) [4]: 0.178 | cell viability (log2) [15]: -0.017 | cell viability (log2) [16]: 0.0291 | cell viability (log2) [17]: 0.0293 | cell viability (log2) [18]: 0.106 | cell viability (log2) [19]: -0.676 (active) | cell viability (log2) [20]: -0.0237

CC1(C)S[C@@H]2[C@H](NC(=O)C(C(=O)O)c3ccccc3)C(=O)N2[C@H]1C(=O)O (some centres undefined)
cell viability (log2) [1]: 0.137 | cell viability (log2) [2]: 0.0878 | cell viability (log2) [3]: 0.243 | cell viability (log2) [4]: 0.131

CC(=O)N1CCC[C@H]1C(=O)O
cell viability (log2) [1]: 0.138 | cell viability (log2) [2]: 0.0212 | cell viability (log2) [3]: 0.184 | cell viability (log2) [4]: 0.0486

C=C1c2cc(OC)ccc2NC(=O)N1c1ccccc1
cell viability (log2) [1]: 0.0622 | cell viability (log2) [2]: 0.09 | cell viability (log2) [3]: 0.104 | cell viability (log2) [4]: 0.0838

CC(C)NC[C@H](O)c1ccc(O)c(O)c1
cell viability (log2) [5]: 0.15 | cell viability (log2) [6]: 0.0965 | cell viability (log2) [7]: 0.0541 | cell viability (log2) [8]: 0.0273

COC(=O)C[C@H]1C(C)(C)[C@@H](OC(C)=O)[C@@H]2CC3=C4CC(=O)O[C@@H](c5ccoc5)[C@]4(C)CC[C@@H]3[C@@]1(C)C2=O
cell viability (log2) [1]: 0.0358 | cell viability (log2) [2]: 0.0144 | cell viability (log2) [3]: 0.0778 | cell viability (log2) [4]: 0.108
